Records with an inconclusive call do not appear. The source made the active and inactive calls. Unless noted, calls follow the shape of the dose curve; as a rule, active = well fitted curve in the direction sought with a large enough effect; inconclusive = small, poorly fitted or top-dose-only effect, or another doubt; inactive = no such curve, though single readings can be large; an effect the other way counts as inactive or inconclusive.
How the values were obtained:
[1] = AP1 Signaling Pathway (AID 357; active = well fitted curve in either direction with a large enough effect, not every such curve was filed as active;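 also: ME-180 reporter cells stimulated with EGF at its EC50 level; % is scaled to controls: 0 for no effect and ±100 for the full control effect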); conditions: ME-180 AP-1-bla reporter, EGF-induced, beta-lactamase ratio, 5 h; at 17.2 µM (top of the series) unless noted
Procedure, shortened: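 Beta-lactamase reporter under AP-1 response element, ME-180 background. Stimulus: EC50 EGF. Compound exposure 5 h, 37 °C. Detection: CCF4, 2.5 h RT, 460/530 nm. Values: AC50 from titration.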

[2] = molecular target: Glucocorticoid receptor (Homo sapiens) (UniProt P04150); test: GR-GFP Redistribution (AID 450;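 active = compounds whose dose series gives a full or clear partial fitted curve of increased nuclear translocation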; also: potency is read from the fitted curve at half-maximal effect)
[3] = qHTS Assay for Identification of Small Molecule Agonists for Hypoxia Response Element Signaling Pathway (AID 914; active = well fitted activation curve with a large enough effect in the signal ratio, with a control signal flat, not every such curve was filed as active; the % refers to the signal ratio; also: % of control where 0% means no effect); conditions: ME-180 HRE-bla reporter, beta-lactamase ratio, CoCl2, 17 h; activation: hits give high values
Procedure, shortened: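 ME-180 cells carrying an HRE-driven beta-lactamase reporter were treated with compounds in a titration series plus an EC50 level of CoCl2 for 17 h at 37 degrees Celsius; CCF4 readout as the 460nm/530nm ratio gave AC50 values.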

[4] = molecular target: Cytochrome P450 1A2 (Homo sapiens) (UniProt P05177); test: p450-cyp1a2 (AID 410; calls by dose curve;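 also: -100% = full effect of reference inhibitor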)
Procedure, shortened: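 20nM CYP1A2, 100uM Luciferin-ME (=Km), 100mM KPO4; cpd 10 min RT; +NADPH regen, 60 min RT; stop/detect 20 min; luminescence. Normalized to furafylline 57 uM = full inhibition.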

[5] = NFAT Signaling Pathway (AID 444; active = well fitted curve in either direction with a large enough effect, not every such curve was filed as active;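 also: carbachol stimulus at about its EC50 of 1 µM final; % is scaled to controls: 0 for no effect and ±100 for the full control effect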); conditions: Jurkat NFAT-bla M1, carbachol, beta-lactamase ratio, 5 h; at 17.2 µM (top of the series) unless noted
Procedure, shortened: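 Jurkat cells carrying an NFAT-driven β-lactamase reporter and co-transfected muscarinic M1 receptor were treated with compound plus carbachol (1 uM final, an EC50 level) for 5 h at 37 °C. CCF4 loading followed for 1 h at RT; 460/530 nm ratio gave %activity.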

[6] = Stat Signaling Pathway (AID 446; active = well fitted curve in either direction with a large enough effect, not every such curve was filed as active;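 also: ME-180 cervical cancer cells given 40 pM IL-6 alongside compound; SIE-controlled beta-lactamase reporter measured as 460/530 nm FRET emission ratio; % is scaled to controls: 0 for no effect and ±100 for the full control effect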); conditions: ME-180 (cervical carcinoma) SIE beta-lactamase reporter, IL-6 stimulated, 5 h; at 17.2 µM (top of the series) unless noted
Procedure, shortened: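 Overnight-plated ME-180 cells bearing a STAT Inducible Element beta-lactamase reporter; 5 h co-exposure to compound and 40 pM IL-6; values normalized to 300 pM IL-6 and 125 nM JAK inhibitor controls.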

[7] = molecular target: Mitogen-activated protein kinase 10 (Mus musculus) (UniProt Q61831); test: JNK3 AlphaScreen Assay (AID 530; active = well fitted curve in either direction with a large enough effect, not every such curve was filed as active;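 also: kinase came from lysate of stimulated human HepG2 cells; signal reports phosphorylation of biotinylated GST-cJun 1-79 at Ser73 with 10 µM ATP; % is scaled to controls: 0 for no effect and ±100 for the full control effect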)
Procedure, shortened: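 Biotinylated GST-cJun(1-79) served as substrate for JNK3 in HepG2 lysates stimulated with IL-1beta and TNF-alpha. ATP was 10 uM final, pH 7.6. Ser73 phosphorylation was quantified by AlphaScreen (680 nm excitation).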

[8] = molecular target: 3',5'-cyclic-AMP phosphodiesterase 4B (Homo sapiens) (UniProt Q07343); test: qHTS Assay for Inhibitors of PDE-IV (AID 607; active = well fitted activation curve with a large enough effect in the main read-out, with a control signal flat, not every such curve was filed as active; also: % of control where 0% means no effect)
Procedure, shortened: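 Live HEK293 cells with a modified cyclic nucleotide-gated (CNG) channel report intracellular cAMP via membrane-potential dye fluorescence (ex 535/em 590 nm). Endogenous PDE-IV was targeted. Compounds were tested at up to 22.9 uM final; RO 20-1724 100 uM served as control.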

[9] = molecular target: Guanine nucleotide-binding protein G(i) subunit alpha-1 (Homo sapiens) (UniProt P63096); test: qHTS Assay for Inhibitors of RGS12 GoLoco Motif Activity (Green Fluorophore) (AID 879);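 also: 0% = labeled peptide with Gαi1 and full inhibition = labeled peptide alone without protein; negative values mean loss of peptide binding seen as reduced polarization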
Procedure, shortened: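 A drop in FITC polarization marked displacement of the FITC-tagged RGS12 GoLoco peptide (10 nM) from Gαi1 (50 nM). Compounds were incubated 10 min at room temperature in Tris pH 7.5 buffer containing 150 mM NaCl, 0.1 mM GDP and 0.05% NP40; unlabeled peptide titration served as control.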

[10] = molecular target: Cytochrome P450 3A4 (Homo sapiens) (UniProt P08684); test: qHTS Assay for Activators of Cytochrome P450 3A4 (AID 885); also: nearly all actives have a fitted effect of over 65% in size
Procedure, shortened: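 Using 20nM recombinant human CYP3A4 in potassium phosphate (200mM), substrate Luciferin-PPXE at 25uM, luminescent luciferin detection followed a 60-min RT NADPH reaction; data scaled to 57 uM ketoconazole.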

[11] = qHTS Assay for Identification of Small Molecule Antagonists for NFkB Signaling Pathway (AID 895; active = well fitted inhibition curve with a large enough effect in the signal ratio, with a control signal flat, not every such curve was filed as active; the % refers to the signal ratio; also: potency is read from the fitted curve at half-maximal effect)
Procedure, shortened: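 NFkB-bla ME-180 cervical carcinoma cells with beta-lactamase reporter under NFkB response element; compounds added, then TNF alpha at 10 pM final (EC50), 5 h at 37 C. LiveBLAzer substrate 2 h, room temperature; emission 460/530 nm at 405 nm excitation.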

[12] = molecular target: Pyruvate kinase (Leishmania mexicana) (UniProt Q27686); test: qHTS Validation Assay for Inhibitors of Leishmania Mexicana Pyruvate Kinase (AID 945);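 also: 0% = DMSO only neutral control wells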
Procedure, shortened: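 LmPYK E451W 0.2 nM; 0.5 mM PEP, 0.1 mM ADP, 7 mM MgCl2, 50 mM KCl, imidazole pH 7.2, 0.01% Tween 20, 0.05% BSA; 1 h RT; PKLight luminescence; DMSO-normalized.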

[13] = molecular target: Pyruvate kinase PKM (Homo sapiens) (UniProt P14618); test: qHTS Assay for Activators of Human Muscle Pyruvate Kinase (AID 954; active = well fitted curve in the direction sought with a large enough effect, not every such curve was filed as active;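 also: 0% = uninhibited enzyme and -100% = no enzyme or full thiadiazolimine inhibition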)
Procedure, shortened: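 Screening used highly purified human pyruvate kinase M2 under submaximal activity, with PEP at its Km and ADP below Km. After an hour at room temperature, ATP was read by luciferase luminescence.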

[14] = molecular target: Alpha-galactosidase A (Homo sapiens) (UniProt P06280); test: Counterscreen for Glucocerebrosidase Inhibitors: qHTS Assay for Human alpha-Galactosidase at pH 4.5 (AID 992); also: 0% is about no effect
Procedure, shortened: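 Each compound is preincubated briefly with 2 nM enzyme before substrate addition (80 uM); plates then sit 20 min at ambient temperature, are quenched with 1M NaOH/1M glycine, and read fluorometrically.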

[15] = molecular target: alpha-glucosidase (Oryza sativa, rice) (UniProt Q653V4); test: Counterscreen for Glucocerebrosidase Inhibitors: qHTS Assay for Rice alpha-Glucosidase at pH 5.0 (AID 997);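 also: 0% = full activity with enzyme and -100% = basal without enzyme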
Procedure, shortened: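 Endpoint fluorogenic assay at pH 5.0: compounds (0.7 nM to 77 uM) titrated against 4 nM rice enzyme and 400 uM 4-MU-alpha-glucoside for 20 min at room temperature; NaOH/glycine stop, read ex 365/em 440 nm, Hill-fitted AC50.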

Sequence of Glucocorticoid receptor (Homo sapiens) (P04150 whole entry, looked up): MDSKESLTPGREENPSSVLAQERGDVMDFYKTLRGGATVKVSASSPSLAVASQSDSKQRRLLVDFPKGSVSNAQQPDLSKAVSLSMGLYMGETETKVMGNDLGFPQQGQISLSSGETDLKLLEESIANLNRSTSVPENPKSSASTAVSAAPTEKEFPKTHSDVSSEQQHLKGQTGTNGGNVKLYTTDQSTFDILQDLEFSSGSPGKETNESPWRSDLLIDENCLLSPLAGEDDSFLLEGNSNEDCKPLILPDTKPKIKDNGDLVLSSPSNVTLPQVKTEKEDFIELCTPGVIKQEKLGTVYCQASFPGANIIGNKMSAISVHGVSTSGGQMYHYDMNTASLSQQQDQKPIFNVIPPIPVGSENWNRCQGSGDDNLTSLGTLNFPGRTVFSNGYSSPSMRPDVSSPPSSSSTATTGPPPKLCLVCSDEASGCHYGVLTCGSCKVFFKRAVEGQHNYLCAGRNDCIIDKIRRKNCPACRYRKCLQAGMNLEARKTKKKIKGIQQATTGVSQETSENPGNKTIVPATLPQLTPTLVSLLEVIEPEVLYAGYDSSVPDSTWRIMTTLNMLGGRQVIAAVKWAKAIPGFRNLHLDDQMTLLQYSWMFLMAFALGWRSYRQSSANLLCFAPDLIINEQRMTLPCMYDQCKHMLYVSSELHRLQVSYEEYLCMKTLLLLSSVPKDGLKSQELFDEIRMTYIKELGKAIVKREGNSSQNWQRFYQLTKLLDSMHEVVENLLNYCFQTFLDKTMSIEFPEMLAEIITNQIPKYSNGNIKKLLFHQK
Sequence of Cytochrome P450 3A4 (Homo sapiens) (P08684 whole entry, looked up): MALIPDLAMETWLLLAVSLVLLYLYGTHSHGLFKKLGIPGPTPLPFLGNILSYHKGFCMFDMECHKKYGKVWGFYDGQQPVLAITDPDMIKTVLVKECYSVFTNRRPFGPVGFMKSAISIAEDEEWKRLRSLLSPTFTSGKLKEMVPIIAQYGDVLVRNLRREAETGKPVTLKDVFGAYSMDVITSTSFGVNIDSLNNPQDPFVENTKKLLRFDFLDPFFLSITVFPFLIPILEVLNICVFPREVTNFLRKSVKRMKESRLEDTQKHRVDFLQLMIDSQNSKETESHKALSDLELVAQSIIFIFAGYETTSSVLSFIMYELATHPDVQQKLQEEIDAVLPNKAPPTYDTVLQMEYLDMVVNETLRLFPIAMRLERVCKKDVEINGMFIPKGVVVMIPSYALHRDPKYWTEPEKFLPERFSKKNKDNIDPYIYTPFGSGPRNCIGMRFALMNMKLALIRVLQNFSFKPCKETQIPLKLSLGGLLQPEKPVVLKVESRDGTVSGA
Sequence of Pyruvate kinase PKM (Homo sapiens) (P14618 whole entry, looked up): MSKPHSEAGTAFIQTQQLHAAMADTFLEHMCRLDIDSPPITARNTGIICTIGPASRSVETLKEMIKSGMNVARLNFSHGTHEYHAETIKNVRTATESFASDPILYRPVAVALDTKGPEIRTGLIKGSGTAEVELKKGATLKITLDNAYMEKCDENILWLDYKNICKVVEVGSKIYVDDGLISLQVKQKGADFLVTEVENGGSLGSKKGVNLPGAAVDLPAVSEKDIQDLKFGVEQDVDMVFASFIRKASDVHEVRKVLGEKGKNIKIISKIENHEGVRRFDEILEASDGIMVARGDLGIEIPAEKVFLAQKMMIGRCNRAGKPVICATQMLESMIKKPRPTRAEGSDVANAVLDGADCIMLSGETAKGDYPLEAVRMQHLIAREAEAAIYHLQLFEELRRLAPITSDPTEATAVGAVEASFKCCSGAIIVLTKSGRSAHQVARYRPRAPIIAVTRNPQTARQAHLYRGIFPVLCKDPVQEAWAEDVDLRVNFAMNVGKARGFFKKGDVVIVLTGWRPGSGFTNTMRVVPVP
Sequence of Guanine nucleotide-binding protein G(i) subunit alpha-1 (Homo sapiens) (P63096 whole entry, looked up): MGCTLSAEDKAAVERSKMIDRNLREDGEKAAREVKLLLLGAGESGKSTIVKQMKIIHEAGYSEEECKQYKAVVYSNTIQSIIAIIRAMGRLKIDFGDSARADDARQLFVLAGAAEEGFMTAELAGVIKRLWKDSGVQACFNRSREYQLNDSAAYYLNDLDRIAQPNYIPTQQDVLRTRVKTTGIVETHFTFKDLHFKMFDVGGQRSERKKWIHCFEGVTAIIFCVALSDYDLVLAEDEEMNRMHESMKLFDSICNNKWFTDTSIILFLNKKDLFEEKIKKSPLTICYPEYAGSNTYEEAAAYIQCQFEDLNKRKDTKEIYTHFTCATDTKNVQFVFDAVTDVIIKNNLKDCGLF
Sequence of Cytochrome P450 1A2 (Homo sapiens) (P05177 whole entry, looked up): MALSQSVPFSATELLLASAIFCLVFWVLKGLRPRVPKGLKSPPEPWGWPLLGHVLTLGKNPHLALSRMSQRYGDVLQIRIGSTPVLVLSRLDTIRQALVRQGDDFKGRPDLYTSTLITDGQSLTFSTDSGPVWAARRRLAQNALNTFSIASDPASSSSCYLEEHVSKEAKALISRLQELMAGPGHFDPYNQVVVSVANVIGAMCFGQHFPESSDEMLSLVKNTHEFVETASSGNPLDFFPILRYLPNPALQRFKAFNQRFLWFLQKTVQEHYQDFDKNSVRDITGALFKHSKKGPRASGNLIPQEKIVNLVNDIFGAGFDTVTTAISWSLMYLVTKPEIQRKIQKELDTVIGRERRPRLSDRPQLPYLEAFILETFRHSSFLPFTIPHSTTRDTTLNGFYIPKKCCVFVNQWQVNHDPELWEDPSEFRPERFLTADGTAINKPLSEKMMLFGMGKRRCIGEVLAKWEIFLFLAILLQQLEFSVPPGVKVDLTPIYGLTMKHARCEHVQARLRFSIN
Sequence of 3',5'-cyclic-AMP phosphodiesterase 4B (Homo sapiens) (Q07343 whole entry, looked up): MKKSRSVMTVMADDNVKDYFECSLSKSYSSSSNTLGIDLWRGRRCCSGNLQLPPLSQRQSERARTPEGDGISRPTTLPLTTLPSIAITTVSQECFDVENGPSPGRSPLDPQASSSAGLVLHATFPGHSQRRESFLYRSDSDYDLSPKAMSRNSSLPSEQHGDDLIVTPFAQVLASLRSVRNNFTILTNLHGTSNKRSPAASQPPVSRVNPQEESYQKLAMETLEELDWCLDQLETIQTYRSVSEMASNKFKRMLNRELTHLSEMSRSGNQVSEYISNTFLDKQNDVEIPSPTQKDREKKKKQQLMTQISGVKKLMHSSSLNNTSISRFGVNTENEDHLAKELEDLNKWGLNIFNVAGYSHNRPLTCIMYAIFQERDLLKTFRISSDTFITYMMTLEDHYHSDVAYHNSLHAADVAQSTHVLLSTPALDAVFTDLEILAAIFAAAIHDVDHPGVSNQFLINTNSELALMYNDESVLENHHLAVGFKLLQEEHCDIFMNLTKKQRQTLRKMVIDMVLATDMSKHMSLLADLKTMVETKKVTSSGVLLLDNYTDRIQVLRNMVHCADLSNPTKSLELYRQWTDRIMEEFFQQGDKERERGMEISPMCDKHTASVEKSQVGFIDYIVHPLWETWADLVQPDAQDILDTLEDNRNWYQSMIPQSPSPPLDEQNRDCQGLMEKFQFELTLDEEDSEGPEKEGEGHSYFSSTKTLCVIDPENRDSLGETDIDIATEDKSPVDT
Sequence of Alpha-galactosidase A (Homo sapiens) (P06280 whole entry, looked up): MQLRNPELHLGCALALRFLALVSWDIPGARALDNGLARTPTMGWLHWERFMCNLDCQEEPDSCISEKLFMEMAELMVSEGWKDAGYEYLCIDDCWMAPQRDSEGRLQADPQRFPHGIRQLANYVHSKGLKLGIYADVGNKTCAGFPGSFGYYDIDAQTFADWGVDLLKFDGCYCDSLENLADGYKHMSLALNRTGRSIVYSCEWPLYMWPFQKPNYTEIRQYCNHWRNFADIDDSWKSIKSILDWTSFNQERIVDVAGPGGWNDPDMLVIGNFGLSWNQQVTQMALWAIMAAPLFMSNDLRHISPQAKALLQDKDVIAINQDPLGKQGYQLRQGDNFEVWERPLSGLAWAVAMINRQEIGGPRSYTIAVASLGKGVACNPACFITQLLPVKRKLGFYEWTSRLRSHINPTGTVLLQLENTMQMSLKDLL
Sequence of Pyruvate kinase (Leishmania mexicana) (Q27686 2-499 E452W): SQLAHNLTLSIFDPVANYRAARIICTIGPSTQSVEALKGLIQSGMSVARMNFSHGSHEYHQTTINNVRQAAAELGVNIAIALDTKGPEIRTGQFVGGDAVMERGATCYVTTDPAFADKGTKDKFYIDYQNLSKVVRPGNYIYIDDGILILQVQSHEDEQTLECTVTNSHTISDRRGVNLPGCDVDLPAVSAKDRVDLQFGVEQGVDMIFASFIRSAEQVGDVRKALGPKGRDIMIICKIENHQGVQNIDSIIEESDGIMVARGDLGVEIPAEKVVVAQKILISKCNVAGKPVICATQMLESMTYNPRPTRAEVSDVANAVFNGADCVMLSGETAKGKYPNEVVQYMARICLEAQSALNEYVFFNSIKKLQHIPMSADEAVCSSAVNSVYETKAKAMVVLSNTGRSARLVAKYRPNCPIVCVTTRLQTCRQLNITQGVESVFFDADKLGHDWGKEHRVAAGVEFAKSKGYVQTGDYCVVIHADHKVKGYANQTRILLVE

CCOC(=O)NC(Nc1sc2c(c1C(=O)OC)CCN(C)C2)(C(F)(F)F)C(F)(F)F
inactive: activity change, negative = inhibition [1] 12.1% | Potency [2] > 20.6 µM | activation [3] 6.5%

C[C@H](N)C1CCC(C(=O)Nc2ccncc2)CC1 (stereo partly specified)
active: Potency [11] 7.94 µM
inactive: Potency [4] | activity change, negative = inhibition [5] 3.2% [at 38 µM] | activity, negative = inhibition [6] -8.56% [at 38 µM] | Potency [2] > 46 µM | Potency [7] | Potency [8] | outcome [9] | Potency [10] | Potency [12] | outcome [13] | outcome [14] | outcome [15]
